Drawing on ChEMBL document CHEMBL1961873, “Compounds: GSK PKIS; Assays: Nanosyn kinase panel” (2012), this text covers inhibition for 3 compounds.

The target of assay [1] is T1, Mitogen-activated protein kinase 12 (Homo sapiens) (UniProt P53778).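 Further: values are averaged p38gamma kinase inhibition readings, compounds tested at 1 µM.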
T1 sequence (whole entry): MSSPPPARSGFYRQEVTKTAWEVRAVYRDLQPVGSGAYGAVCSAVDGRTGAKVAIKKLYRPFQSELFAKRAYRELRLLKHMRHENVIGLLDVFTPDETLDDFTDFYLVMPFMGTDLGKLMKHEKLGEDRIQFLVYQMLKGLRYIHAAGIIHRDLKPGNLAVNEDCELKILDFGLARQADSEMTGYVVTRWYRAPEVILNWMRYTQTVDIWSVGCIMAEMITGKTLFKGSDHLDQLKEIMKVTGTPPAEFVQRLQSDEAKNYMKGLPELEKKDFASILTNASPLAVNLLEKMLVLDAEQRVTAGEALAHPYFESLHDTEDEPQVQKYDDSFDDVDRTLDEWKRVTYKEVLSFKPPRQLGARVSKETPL
As to conditions: at 1 µM.

Assay [2] concerns the target SRSF protein kinase 1 (Homo sapiens) (UniProt Q96SB4). Conditions: at 0.1 µM.
Assay [3] shares this target. Conditions: at 1 µM.
Assay [4] addresses Phosphatidylinositol 4,5-bisphosphate 3-kinase catalytic subunit alpha isoform (Homo sapiens) (UniProt P42336). Conditions: at 0.1 µM.
Assay [5] has the same target. As to conditions: at 1 µM.
The target in assay [6] is T2, Phosphatidylinositol 4,5-bisphosphate 3-kinase catalytic subunit delta isoform (Homo sapiens) (UniProt O00329).
T2 sequence (whole entry): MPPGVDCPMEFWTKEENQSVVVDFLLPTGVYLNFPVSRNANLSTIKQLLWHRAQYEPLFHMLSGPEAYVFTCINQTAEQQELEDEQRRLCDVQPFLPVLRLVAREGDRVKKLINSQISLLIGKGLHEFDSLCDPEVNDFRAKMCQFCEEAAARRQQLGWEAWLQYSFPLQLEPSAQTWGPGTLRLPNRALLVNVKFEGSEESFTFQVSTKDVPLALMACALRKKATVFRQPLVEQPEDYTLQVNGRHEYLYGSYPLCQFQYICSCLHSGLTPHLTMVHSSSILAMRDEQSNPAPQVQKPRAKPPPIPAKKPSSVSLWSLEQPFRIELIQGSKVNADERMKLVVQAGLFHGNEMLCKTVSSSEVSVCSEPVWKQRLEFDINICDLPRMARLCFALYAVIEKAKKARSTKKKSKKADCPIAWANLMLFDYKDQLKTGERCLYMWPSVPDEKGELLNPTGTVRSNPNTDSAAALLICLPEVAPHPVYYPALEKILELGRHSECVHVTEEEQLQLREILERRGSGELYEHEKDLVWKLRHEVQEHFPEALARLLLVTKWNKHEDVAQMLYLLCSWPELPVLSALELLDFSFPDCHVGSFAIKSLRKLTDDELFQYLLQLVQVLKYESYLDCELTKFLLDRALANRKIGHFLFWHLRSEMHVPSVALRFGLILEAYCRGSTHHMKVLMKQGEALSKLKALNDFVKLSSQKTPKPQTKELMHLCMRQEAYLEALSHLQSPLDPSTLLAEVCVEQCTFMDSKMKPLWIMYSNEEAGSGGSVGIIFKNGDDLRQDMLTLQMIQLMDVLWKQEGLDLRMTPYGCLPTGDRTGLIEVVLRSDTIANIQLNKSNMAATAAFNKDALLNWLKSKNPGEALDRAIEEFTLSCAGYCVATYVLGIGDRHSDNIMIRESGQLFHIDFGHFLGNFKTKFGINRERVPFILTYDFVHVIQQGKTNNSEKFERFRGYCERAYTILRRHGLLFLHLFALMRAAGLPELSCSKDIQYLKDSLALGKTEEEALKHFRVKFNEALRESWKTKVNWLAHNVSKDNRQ
Conditions: at 0.1 µM.

For assay [7], the target named is T2, Phosphatidylinositol 4,5-bisphosphate 3-kinase catalytic subunit delta isoform (Homo sapiens). Conditions: at 1 µM.
Assay [8] addresses Phosphatidylinositol 4-kinase beta (Homo sapiens) (UniProt Q9UBF8). Conditions: at 0.1 µM.
For assay [9] the target is unchanged. As to conditions: at 1 µM.
In assay [10] the target is Sphingosine kinase 1 (Homo sapiens) (UniProt Q9NYA1). Conditions: at 0.1 µM.
For assay [11] the target is unchanged. Conditions: at 1 µM.
The target of assay [12] is T3, Sphingosine kinase 2 (Homo sapiens) (UniProt Q9NRA0).
T3 sequence (whole entry): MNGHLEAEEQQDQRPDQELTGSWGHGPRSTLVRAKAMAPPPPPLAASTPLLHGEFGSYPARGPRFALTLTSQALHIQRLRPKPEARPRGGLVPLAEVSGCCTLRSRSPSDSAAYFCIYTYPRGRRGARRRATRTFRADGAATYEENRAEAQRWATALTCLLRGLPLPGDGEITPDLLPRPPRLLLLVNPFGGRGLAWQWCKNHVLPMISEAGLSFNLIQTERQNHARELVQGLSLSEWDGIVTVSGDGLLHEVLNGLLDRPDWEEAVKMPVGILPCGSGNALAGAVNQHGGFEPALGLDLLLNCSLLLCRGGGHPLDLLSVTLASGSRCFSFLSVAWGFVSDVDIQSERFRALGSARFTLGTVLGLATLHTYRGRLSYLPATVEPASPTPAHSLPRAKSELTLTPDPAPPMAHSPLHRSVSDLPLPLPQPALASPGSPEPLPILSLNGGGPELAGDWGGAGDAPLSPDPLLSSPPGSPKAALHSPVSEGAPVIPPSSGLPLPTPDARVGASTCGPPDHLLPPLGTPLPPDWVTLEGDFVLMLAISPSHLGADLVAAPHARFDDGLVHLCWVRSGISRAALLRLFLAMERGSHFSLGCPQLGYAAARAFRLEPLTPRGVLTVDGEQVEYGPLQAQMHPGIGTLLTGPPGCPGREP
As to conditions: at 0.1 µM.

Assay [13] addresses T3, Sphingosine kinase 2 (Homo sapiens). As to conditions: at 1 µM.
The target in assay [14] is Casein kinase II subunit alpha (Homo sapiens) (UniProt P68400). As to conditions: at 0.1 µM.
Assay [15] has the same target. As to conditions: at 1 µM.
In assay [16] the target is T4, Inhibitor of nuclear factor kappa-B kinase subunit alpha (Homo sapiens) (UniProt O15111).
T4 sequence (whole entry): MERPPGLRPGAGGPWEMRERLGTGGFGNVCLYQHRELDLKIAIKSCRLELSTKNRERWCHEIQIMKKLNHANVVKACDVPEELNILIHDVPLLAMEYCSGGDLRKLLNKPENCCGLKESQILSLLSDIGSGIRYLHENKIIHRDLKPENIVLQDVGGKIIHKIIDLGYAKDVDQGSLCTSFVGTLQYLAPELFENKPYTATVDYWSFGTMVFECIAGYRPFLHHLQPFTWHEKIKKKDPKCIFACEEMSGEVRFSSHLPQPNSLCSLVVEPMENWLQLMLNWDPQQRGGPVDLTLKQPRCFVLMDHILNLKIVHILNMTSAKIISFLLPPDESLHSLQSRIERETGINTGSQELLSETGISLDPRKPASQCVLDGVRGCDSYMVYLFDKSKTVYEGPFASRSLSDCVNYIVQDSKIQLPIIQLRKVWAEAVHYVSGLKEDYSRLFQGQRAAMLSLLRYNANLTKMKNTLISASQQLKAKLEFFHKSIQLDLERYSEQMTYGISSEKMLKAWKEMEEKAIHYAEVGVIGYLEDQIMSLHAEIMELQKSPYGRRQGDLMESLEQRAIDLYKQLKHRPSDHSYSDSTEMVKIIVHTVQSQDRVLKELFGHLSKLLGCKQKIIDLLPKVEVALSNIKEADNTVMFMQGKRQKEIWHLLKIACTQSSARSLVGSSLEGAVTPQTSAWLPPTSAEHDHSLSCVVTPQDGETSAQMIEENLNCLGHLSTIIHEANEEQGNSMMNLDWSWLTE
As to conditions: at 0.1 µM.

In assay [17] the target is T4, Inhibitor of nuclear factor kappa-B kinase subunit alpha (Homo sapiens). Conditions: at 1 µM.
Assay [18] has as its target T5, Inhibitor of nuclear factor kappa-B kinase subunit beta (Homo sapiens) (UniProt O14920).
T5 sequence (whole entry): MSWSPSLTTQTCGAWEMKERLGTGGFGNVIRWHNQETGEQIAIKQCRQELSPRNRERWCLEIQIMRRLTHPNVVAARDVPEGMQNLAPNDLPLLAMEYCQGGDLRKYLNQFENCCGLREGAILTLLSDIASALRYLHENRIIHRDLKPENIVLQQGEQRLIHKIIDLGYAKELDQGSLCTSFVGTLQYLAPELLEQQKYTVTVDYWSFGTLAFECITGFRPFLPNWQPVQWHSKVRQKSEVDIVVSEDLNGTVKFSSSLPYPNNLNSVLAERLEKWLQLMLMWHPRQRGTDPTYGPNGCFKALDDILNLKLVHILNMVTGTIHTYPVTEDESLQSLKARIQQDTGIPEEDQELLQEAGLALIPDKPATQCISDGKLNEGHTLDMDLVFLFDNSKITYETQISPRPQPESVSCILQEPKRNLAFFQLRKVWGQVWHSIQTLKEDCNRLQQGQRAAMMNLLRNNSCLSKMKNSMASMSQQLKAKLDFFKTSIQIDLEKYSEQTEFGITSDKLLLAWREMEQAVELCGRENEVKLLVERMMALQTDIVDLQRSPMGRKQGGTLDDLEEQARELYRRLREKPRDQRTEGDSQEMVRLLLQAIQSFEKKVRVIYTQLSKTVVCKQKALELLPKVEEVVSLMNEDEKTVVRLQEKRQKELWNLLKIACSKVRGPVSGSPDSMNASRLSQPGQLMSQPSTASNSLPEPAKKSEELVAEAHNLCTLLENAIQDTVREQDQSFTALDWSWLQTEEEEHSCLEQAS
As to conditions: at 0.1 µM.

Assay [19] concerns the target T5, Inhibitor of nuclear factor kappa-B kinase subunit beta (Homo sapiens). Conditions: at 1 µM.
Assay [20] concerns the target T6, Inhibitor of nuclear factor kappa-B kinase subunit epsilon (Homo sapiens) (UniProt Q14164).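 Further: mean inhibition of IKKε reported, from the GSK PKIS dataset.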
T6 sequence (whole entry): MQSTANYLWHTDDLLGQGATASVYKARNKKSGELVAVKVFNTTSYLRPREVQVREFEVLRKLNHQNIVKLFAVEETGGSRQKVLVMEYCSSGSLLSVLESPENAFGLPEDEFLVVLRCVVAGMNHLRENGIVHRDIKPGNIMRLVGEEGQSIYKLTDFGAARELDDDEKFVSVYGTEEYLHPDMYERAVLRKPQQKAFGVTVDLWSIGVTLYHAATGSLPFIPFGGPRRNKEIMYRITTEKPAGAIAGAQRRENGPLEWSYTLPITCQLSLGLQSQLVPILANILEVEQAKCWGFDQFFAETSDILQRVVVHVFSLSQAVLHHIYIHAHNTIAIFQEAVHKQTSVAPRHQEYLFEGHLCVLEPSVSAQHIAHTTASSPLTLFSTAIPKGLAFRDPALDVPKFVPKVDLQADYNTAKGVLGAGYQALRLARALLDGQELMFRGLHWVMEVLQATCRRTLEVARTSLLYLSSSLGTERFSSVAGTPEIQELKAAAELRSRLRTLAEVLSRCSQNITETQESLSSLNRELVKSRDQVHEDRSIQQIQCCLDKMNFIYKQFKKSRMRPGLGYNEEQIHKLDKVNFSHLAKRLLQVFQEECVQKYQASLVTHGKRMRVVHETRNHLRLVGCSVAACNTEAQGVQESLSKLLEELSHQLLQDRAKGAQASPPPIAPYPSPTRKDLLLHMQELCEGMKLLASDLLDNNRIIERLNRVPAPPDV
Conditions: at 0.1 µM.

Phosphatidylinositol 4-kinase beta (Homo sapiens), sequence (Q9UBF8 2-816 limits assumed): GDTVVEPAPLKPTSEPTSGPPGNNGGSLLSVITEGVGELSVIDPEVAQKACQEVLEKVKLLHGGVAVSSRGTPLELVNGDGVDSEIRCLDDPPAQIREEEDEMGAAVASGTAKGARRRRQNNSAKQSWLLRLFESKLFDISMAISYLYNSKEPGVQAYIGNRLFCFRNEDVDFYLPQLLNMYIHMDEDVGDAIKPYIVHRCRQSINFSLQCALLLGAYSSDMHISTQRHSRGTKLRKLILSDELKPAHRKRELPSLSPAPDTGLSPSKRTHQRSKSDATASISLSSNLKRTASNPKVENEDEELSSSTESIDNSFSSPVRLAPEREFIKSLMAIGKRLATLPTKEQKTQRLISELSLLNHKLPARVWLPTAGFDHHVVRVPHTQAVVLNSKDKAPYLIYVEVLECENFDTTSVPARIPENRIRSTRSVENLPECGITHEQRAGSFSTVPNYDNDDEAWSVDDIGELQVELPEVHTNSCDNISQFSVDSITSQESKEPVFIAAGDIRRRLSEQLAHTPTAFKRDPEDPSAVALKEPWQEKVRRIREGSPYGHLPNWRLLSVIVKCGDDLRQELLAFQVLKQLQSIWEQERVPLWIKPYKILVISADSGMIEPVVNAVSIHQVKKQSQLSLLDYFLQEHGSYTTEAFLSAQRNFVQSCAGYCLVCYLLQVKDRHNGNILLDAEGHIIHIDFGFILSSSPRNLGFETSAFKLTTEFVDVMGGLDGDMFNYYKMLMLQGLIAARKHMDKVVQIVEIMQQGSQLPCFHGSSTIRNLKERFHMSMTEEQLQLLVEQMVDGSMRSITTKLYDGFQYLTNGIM
Sphingosine kinase 1 (Homo sapiens), sequence (Q9NYA1 whole entry): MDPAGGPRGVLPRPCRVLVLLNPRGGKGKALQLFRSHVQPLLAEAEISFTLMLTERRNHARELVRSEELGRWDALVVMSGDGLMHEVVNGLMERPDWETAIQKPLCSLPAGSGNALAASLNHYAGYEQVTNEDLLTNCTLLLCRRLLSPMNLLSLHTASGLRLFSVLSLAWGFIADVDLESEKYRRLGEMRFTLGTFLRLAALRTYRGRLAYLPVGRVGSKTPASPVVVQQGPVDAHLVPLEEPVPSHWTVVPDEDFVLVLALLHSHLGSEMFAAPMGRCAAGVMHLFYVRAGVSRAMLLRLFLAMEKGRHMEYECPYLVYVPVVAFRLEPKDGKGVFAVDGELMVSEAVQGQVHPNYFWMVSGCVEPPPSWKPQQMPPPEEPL
Phosphatidylinositol 4,5-bisphosphate 3-kinase catalytic subunit alpha isoform (Homo sapiens), sequence (P42336 whole entry, canonical isoform): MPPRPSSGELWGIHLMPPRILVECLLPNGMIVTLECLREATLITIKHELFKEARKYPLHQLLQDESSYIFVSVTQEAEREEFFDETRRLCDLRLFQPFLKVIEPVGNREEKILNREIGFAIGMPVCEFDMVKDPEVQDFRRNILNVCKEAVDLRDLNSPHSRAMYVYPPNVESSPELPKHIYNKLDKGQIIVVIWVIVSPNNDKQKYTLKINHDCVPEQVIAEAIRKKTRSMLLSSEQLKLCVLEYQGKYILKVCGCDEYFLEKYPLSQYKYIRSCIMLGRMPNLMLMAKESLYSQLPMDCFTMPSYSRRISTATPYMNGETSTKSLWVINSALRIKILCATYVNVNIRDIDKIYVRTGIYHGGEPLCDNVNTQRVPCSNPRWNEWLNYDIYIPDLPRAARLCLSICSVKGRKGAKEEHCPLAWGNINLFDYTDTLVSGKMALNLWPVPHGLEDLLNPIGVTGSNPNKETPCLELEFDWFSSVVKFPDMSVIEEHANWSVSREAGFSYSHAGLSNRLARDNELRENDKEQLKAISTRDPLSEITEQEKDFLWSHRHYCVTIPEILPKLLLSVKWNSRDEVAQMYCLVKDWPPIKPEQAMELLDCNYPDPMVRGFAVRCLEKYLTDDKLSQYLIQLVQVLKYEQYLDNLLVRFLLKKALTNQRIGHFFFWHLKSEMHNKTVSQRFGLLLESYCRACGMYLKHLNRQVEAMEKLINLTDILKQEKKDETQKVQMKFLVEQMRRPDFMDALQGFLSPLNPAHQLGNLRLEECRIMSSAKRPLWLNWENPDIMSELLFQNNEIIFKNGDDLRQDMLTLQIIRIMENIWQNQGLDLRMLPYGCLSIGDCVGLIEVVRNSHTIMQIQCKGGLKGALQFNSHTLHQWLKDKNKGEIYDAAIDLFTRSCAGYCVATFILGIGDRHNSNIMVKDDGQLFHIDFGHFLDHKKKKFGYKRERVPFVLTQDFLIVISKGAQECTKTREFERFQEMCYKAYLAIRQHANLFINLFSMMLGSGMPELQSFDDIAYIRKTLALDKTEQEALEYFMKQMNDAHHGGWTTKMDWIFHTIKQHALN
Casein kinase II subunit alpha (Homo sapiens), sequence (P68400 whole entry, looked up): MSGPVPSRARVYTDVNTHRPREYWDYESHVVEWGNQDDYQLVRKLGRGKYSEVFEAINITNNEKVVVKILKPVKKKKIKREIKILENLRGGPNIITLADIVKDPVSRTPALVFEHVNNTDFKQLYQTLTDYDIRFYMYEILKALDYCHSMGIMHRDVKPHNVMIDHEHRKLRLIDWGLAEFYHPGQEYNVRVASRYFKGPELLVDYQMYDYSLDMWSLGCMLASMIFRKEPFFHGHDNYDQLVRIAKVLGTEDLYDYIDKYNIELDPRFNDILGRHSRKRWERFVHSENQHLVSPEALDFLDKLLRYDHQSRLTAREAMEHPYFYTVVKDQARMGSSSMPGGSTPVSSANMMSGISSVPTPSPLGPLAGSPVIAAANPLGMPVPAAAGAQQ
SRSF protein kinase 1 (Homo sapiens), sequence (Q96SB4 whole entry): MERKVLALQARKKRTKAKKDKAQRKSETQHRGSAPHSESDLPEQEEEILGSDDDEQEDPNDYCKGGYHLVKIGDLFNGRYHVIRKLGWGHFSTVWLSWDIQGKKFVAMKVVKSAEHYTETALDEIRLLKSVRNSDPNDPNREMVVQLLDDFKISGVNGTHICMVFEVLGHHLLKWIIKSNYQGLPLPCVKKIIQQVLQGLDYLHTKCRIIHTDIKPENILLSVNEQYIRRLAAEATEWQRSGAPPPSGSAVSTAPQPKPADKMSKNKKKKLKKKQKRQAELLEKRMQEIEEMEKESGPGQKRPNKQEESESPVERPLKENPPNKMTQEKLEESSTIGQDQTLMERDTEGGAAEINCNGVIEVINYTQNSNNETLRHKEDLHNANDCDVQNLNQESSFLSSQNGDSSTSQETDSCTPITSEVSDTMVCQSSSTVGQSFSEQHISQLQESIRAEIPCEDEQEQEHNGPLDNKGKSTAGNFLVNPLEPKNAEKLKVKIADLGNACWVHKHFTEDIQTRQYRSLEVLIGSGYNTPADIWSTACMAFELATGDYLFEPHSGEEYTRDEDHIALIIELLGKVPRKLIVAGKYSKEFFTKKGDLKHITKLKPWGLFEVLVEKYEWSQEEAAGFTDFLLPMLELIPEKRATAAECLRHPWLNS

For orientation: inhibition means the drop in the measured response relative to a control, in per cent. For the compound `COc1cc(C)c(N(C)C(=O)CN(C)C)cc1Nc1nc(Nc2cccc(F)c2C(N)=O)c2cc[nH]c2n1`, the inhibition in assay [1] was 1.09%; in assay [2], -1.96%; in assay [3], -3.38%; in assay [4] it was 0.08%; in [5], -0.5%; in assay [6], 0.21%. The inhibition is 1.56% in assay [7]; 3.54% in assay [8]; 0.7% in assay [9]; 0.03% in assay [10]; -0.02% in [11]; 0.91% in assay [12]. Moreover, the inhibition was -0.35% in assay [13]; 0.17% in assay [14]; 4.3% in [15]; 3.63% in assay [16]; 1.85% in assay [17]; 2.96% in assay [18]. For the same compound, the results for the inhibition in assay [19] and in assay [20] were -0.54% and 1.26%, respectively.
Consider `Cc1ccc(C(=O)NC(C)C)cc1-c1ccc(C(=O)NCC2CC2)cc1`, for which the inhibition in assay [1] is -1.93%; in assay [2], 1.33%; in assay [3], 30.8%; in assay [4], -2.38%; in assay [5], -1.61%; in [6], -1.08%. The inhibition in [7] is -1.45%; in assay [8], -3.91%; in assay [9] it was -3.13%; in [10], -0.6%; in assay [11], -2.98%; in assay [12], -1.05%. Also, the inhibition in [13] is 1.77%; in assay [14], 7.28%; in [15], 0.22%; in assay [16], 2.97%; in assay [17] it was -1.81%; in assay [18], -0.39%. Besides, the inhibition in assay [19] is -1.83%; in assay [20], -5.06%.
As for `c1ccc(-c2n[nH]cc2-c2ccnc(-c3ccc(OCCN4CCOCC4)cc3)c2)nc1`, the inhibition in [1] was 0.29%; in assay [2], 2.99%; in assay [3] it was -0.67%; in assay [4], 0.37%; in assay [5] it was 0.17%; in [6], 2.7%. In addition, the inhibition in assay [7] is 3.02%; in [8], -0.93%; in assay [9], -1.19%; in assay [10], -5.06%; in assay [11], -1.7%; in assay [12] it was 0.79%. For the same compound, the inhibition in assay [13] is -2.14%; in [14], -3.28%; in assay [15] it was -4.72%; in [16] it was -2.42%; in assay [17], -8.48%; in assay [18], -4.16%. Further, the values for the inhibition in [19] and in [20] were -6.86% and -5.44%, respectively.
